Experimental data as given in PubChem BioAssay (Tox21).
Records with an inconclusive call do not appear. Activity calls are given as the source filed them. The call rests on the fitted dose curve.

Molecular target: Progesterone receptor (Homo sapiens) (UniProt P06401)
Assay: qHTS assay to identify small molecule agonists of the progesterone receptor (PR) signaling pathway (AID 1346784); further: nearly all actives have a fitted effect of over 30% in size
Conditions: PR-UAS-bla HEK293T, beta-lactamase FRET ratio, 16 h; series mostly up to 92.4 µM; activation: at the top concentration
From the text: U.S. Tox21 Program National Center for Advancing Translational Sciences [NCATS] NIH Chemical Genomics Center [NCGC] U.S. Environmental Protection Agency [EPA] National Institutes of Environmental Health Sciences [NIEHS] National Toxicology Program [NTP] U.S. Food and Drug Administration [FDA] […] Endocrine disrupting chemicals (EDCs) and their interactions with steroid hormone receptors like PR causes disruption of normal endocrine function. To identify the compounds that activate PR signaling, a PR-UAS-bla GripTite cell line i.e. PR-UAS-bla HEK 293T (Invitrogen, Carlsbad, CA, USA) containing a beta-lactamase reporter gene under the control of an Upstream Activator Sequence (UAS) was used to screen Tox21 10K compound library.
Tox21 Assay Protocol Summary: PR-UAS-bla HEK 293T cells were dispensed at 3,000 cells/5 uL of assay medium containing 2% charcoal stripped FBS per well into black wall/clear-bottom 1536-well plates using a Multidrop Combi (ThermoFisher Scientific, Waltham, MA) dispenser. After the assay plates were incubated at a 37C and 5% CO2 for 6hr, 23 nL of compounds dissolved in DMSO, positive controls or DMSO only was transferred to the assay plate by a Pintool station (Kalypsys, San Diego, CA). The plates were incubated at 37C and 5% CO2 for 16hr. Then 1 uL of LiveBLAzer B/G FRET substrate was added using a BioRAPTR FRD (Flying Reagent Dispenser, Aurora Discovery, San Diego, CA). After the plates were incubated at room temperature for 2 hours, fluorescence intensity was measured by an Envision plate reader (PerkinElmer, Shelton, CT).
On the % scale 0 is the no-effect control and ±100 the full control effect; potency means the concentration at half of the fitted maximal effect.

Chain of Progesterone receptor (Homo sapiens) (P06401 whole entry, looked up): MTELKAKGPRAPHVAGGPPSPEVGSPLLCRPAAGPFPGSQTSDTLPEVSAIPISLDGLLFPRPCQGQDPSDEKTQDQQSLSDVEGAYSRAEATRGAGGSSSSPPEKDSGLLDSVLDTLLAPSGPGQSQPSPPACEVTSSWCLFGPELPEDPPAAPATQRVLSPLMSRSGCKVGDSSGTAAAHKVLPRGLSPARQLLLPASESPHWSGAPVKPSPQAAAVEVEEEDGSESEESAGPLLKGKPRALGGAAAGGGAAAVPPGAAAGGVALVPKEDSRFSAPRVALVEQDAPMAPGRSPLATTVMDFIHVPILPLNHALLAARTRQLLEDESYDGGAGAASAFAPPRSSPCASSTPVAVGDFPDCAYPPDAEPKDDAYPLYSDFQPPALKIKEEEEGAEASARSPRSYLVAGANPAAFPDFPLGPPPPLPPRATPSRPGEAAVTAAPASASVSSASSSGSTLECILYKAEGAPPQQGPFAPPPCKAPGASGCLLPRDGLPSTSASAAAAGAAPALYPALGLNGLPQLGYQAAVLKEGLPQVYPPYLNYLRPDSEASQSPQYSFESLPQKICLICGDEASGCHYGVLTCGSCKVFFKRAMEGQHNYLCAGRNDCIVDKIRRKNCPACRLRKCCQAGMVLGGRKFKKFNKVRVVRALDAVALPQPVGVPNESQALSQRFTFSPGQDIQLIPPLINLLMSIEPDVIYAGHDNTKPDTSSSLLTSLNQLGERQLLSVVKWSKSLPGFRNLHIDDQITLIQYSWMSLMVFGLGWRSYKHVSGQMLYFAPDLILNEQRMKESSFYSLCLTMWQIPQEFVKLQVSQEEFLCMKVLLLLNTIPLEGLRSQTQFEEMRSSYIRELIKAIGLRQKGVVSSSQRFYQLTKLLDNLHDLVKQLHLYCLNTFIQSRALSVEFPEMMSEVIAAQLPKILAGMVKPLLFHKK

SMILES	activation	Potency
FC(F)(F)/C(=N\OCC1OCCO1)c1ccc(Cl)cc1	-0.314% (inactive)	
O=S(=O)(O)c1cc(O)ccc1O	-0.0779% (inactive)	
CC(=O)c1ccc2c(c1)CCCC2	0.458% (inactive)	
C=CCOC(=O)c1ccc(C(=O)OCC=C)c(C(=O)OCC=C)c1	-0.184% (inactive)	
CCCO	-0.176% (inactive)	
CC(C)C(=O)c1ccccc1	0.0315% (inactive)	
CC(=O)Nc1ncc([N+](=O)[O-])s1	-1.7% [at 42.5 µM] (inactive)	
O=C(O)/C=C/c1ccccc1	0.4% (inactive)	
C=C(C)C(=O)OCCCCCCOC(=O)C(=C)C	0.47% (inactive)	
CN[C@@H]1[C@@H](O)[C@@H](O[C@@H]2[C@H](O)[C@H](O[C@H]3OC(CN)=CC[C@H]3N)[C@@H](N)C[C@H]2N)OCC1(C)O (stereo not given in full)	0.792% [at 42.5 µM] (inactive)	
CO[Si](CCCCl)(OC)OC	4.09% (inactive)	
FC(F)(F)c1ccc(Cl)cc1Cl	-0.441% (inactive)	
C[N+](C)(C)CC(O)CCl (stereo not given)	0.341% (inactive)	
Nc1ccnc(=O)[nH]1	-0.718% (inactive)	
CC(C)C(=O)Nc1cccc(C(F)(F)F)c1	1.39% [at 42.5 µM] (inactive)	
Cc1ccccc1C(=O)N1CC/C(=N\OS(=O)(=O)O)c2ccc(Cl)cc21	-2.7% [at 42.5 µM] (inactive)	
CCCCCCCC/C=C\CCCCCCCC(=O)OC[C@@H](O)[C@H]1OC[C@H](O)[C@H]1O	5.49% (inactive)	
O=P(O)(O)OCC(O)CO (stereo not given)	-0.116% [at 42.5 µM] (inactive)	
COCCOCCOCCOC	0.642% (inactive)	
OC[C@@H](O)[C@H](O)[C@@H](O)[C@@H](O)CO	0.352% (inactive)	

SMILES	activation	Potency
CC(C)CCO	0.0924% (inactive)	
C=CCOCC(O)CCl (stereo not given)	0.0766% (inactive)	
Cc1oc(=O)oc1CN1CCN(c2cc3c(cc2F)c(=O)c(C(=O)O)c2n3C(C)S2)CC1 (stereo not given)	-0.216% [at 42.5 µM] (inactive)	
CCCCCCCCCCCCOC(C)=O	-1.69% (inactive)	
O=S(=O)(O)CCO		49.2 µM (active)
NC(=O)NNC(N)=O	-0.517% (inactive)	
CCCCCCCCCCCCCCCC(=O)NCCO	0.786% [at 42.5 µM] (inactive)	
COc1cc2c(Nc3ccc(Br)cc3F)ncnc2cc1OCC1CCN(C)CC1	0.693% [at 42.5 µM] (inactive)	
c1ccc(CNc2ncnc3nc[nH]c23)cc1	0.0528% (inactive)	
NCCc1ccn[nH]1	-0.276% [at 42.5 µM] (inactive)	
Cc1nc([N+](=O)[O-])cn1-c1ccc([N+](=O)[O-])cc1	2.63% [at 42.5 µM] (inactive)	
CNC(=O)NC	0.445% (inactive)	
C[C@H]1O[C@H](O[C@H]2[C@H](O)[C@@H](O)[C@@H](O[C@H]3[C@H](O)[C@@H](O)[C@H](O)O[C@@H]3CO)O[C@@H]2CO)[C@H](O)[C@@H](O)[C@@H]1N[C@H]1C=C(CO)[C@@H](O)[C@H](O)[C@H]1O	-0.868% [at 42.5 µM] (inactive)	
Cc1ccccc1N1CCN(CCc2nnc3n2CCCC3)CC1	-2.41% [at 42.5 µM] (inactive)	
CCC(=O)OCCC(C)CCC=C(C)C (stereo not given)	1.23% (inactive)	
CCS(=O)(=O)CCn1c([N+](=O)[O-])cnc1C	0.5% [at 42.5 µM] (inactive)	
Cc1ncc([N+](=O)[O-])n1CC(O)CCl (stereo not given)	3.19% [at 42.5 µM] (inactive)	
CCC(C)(CCC(C)C)C(=O)[O-].CCC(C)(CCC(C)C)C(=O)[O-].[Zn+2] (stereo not given)	-5.27% (inactive)	
CCCCC(C)C(=O)O (stereo not given)	-0.926% (inactive)	
C=C(C)[C@@H]1CC[C@@H](C)C[C@@H]1O	0.235% (inactive)	
